A selection: hits, their analogues and other compounds. The true share with any hit is near 3.7%.
Kir21 block: inhibitors of mouse Kir2.1 inward-rectifier potassium channel; Inward rectifier potassium channel 2 (Mus musculus), P35561; HEK293-Kir2.1, FluxOR thallium flux fluorescence; hits give low values; B-score at 10 µM; 0.85% of 310,000 active; AID 1672, 2009;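 active means fluorescence ratio B-score at or below minus 3 SD of library scores, with starting-brightness B-score within 2 SD, cut at about -4.2 in these data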;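 further: channel flux triggered by added potassium and thallium sulfate stimulus; B-score of peak minus minimum fluorescence over baseline after thallium stimulus; more negative B-score means stronger Kir2.1 block with less thallium influx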
CHT PAM: CHT positive allosteric modulators, primary screen, cell-based, membrane potential dye, choline EC20 | High affinity choline transporter 1 (Homo sapiens), Q9GZV3 | CHT-expressing cells; hits give high values; LV-AA mutant CHT in HEK293 cells | B-score at 10 µM | 0.49% of 310,000 active | AID 488977, 2010;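 active means initial fluorescence not abnormally high and integrated response B-score, plate-corrected, over 3 SD above library mean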
CHT block: inhibitors of human choline transporter CHT; CHT-expressing cells, membrane potential dye, choline response; hits give low values; High affinity choline transporter 1 (Homo sapiens), Q9GZV3; B-score at 10 µM; AID 488975, 2010; 0.86% of 310,000 active;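 active means B-score over 3 SD under the library average, and starting fluorescence ratio not unusually high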;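 further: choline stimulus applied at its EC90 after an EC20 pre-addition; B-score computed on integrated fluorescence ratio after choline addition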
TMEM16A inh: TMEM16A chloride channel inhibitors, primary screen, cell-based, HTS; HEK293 TMEM16A/YFP iodide influx fluorescence, ionomycin; normalized B-score (activity score, 25-100; higher = stronger inhibition) at 10 µM; 1.2% of 310,000 active;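 active means ratio plate-corrected score three or more library SD toward inhibition, starting fluorescence score within five deviations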;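 further: score derived from kinetic fluorescence span divided by baseline fluorescence per well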
GPR7 antag: GPR7 receptor antagonists, primary screen, cell-based, fluorescence, single concentration | 1.1% of 290,000 active | inhibition, % at 4.4 µM | GPR7-expressing cells, fluorescence antagonist assay; in the data active means inhibition above about 16%, passing the limit was not always enough;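 further: cells stimulated with the agonist NPW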
Target sequence (P48145 whole entry, looked up): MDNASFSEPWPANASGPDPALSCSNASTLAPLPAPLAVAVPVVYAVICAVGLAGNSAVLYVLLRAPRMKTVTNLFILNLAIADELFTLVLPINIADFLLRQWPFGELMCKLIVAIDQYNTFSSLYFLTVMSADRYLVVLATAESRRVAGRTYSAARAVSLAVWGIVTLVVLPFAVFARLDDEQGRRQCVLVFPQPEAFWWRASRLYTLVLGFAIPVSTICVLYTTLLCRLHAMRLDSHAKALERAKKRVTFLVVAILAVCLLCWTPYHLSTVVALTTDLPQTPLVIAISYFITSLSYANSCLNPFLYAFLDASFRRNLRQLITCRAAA
ANO1 activ: TMEM16A chloride channel activators or potentiators, primary screen, cell-based, HTS. Anoctamin-1 (Mus musculus), Q8BHY3. HEK293 TMEM16A/YFP-H148Q/I152L, iodide quench fluorescence; hits give low values. B-score at 10 µM. 0.3% of 340,000 active. AID 623877, 2012;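 active means fluorescence-ratio B-score plate-corrected deviation score at least 3 library SD below zero, with starting fluorescence score within 5 deviations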;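 further: channel opened by trigger with iodide after compound preincubation; score built on the fluorescence ratio of max minus min over baseline; more negative score means more quench and so TMEM16A activation or potentiation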
Numbers stand for hits; - = inactive; . = no result given.

SMILES	Kir21 block	CHT PAM	CHT block	TMEM16A inh	GPR7 antag	ANO1 activ
N#Cc1ccccc1Cn1cc(C(=O)c2ccccc2F)c2ccccc21	-	-	-	-	-	-
CCCCC1(CC)COP(=O)(OCC(Cl)(Cl)Cl)OC1 (configuration not stated)	.	.	.	.	.	-
CC1CN=C(Nc2ccc(F)cc2)S1 (configuration not stated)	-	-	-	-	-	-4.61
COC1/C=C/C=C(\C)Cc2cc(O)c(Cl)c(c2)N(C)C(=O)CC(OC(=O)C(C)C)C2(C)OC2C(C)C2CC1(O)NC(=O)O2 (configuration not stated)	.	.	.	.	.	-4.95
CC(Cc1ccccc1)NCc1ccccc1O (configuration not stated)	-5.51	-	-	-	-	-
CN[C@@H](C)[C@@H](O)c1ccccc1	-	-	-	-	-	-
CC1=C(C/C(C)=C/c2ccccc2)/C(=C/CO)[C@H](O)[C@](C)(O)C12CC2	-	-	-	-	.	-
COc1cc(/C=C2\C[C@H]3[C@@H]4CC=C5C[C@@H](N6CCCC6)CC[C@]5(C)[C@H]4CC[C@]3(C)[C@H]2O)cc(OC)c1OC	.	.	.	.	.	-
COc1ccc2c(c1OC)CN1CCc3cc4c(cc3[C@H]1C2)OCO4	.	.	.	.	.	-
C=CCNC(=S)Nc1ccc(OC(=O)Nc2ccc(Cl)c(Cl)c2)cc1	.	.	.	.	39	-
C=Cc1cc(OC)c2c(c1)c(=O)oc1c2cc(OC)c2c(O)ccc(C3OC(C)C(O)C(C)(O)C3O)c21 (configuration not stated)	.	.	.	.	.	-
C[C@]12CCC(=O)C[C@H]1CC[C@@H]1[C@@H]2CC[C@]2(C)[C@@H](O)CC[C@@H]12	.	-	-5.3	-	.	.
CCOc1cc2c(cc1OCC)-n1cccc1C(c1ccc(F)cc1)NC2 (configuration not stated)	-	-	-	-	-	-
Brc1ccc(-[n+]2c(-c3ccccc3)cc(-c3ccccc3)cc2-c2ccccc2)cc1	-8.37	12.3	-	100	.	-
COc1ccc(CNC(C)Cc2cccs2)cc1 (configuration not stated)	-	-	-	-	-	-27
C[C@]12N[C@H](Cc3ccccc31)c1ccccc12	-	-	-	-	.	-
Cc1cc(OCC(=O)N[C@H](C(=O)O)c2ccccc2)c2c3c(c(=O)oc2c1)CCC3	-	-	-	-	-	-16.3
COc1cc(C(=S)N2CCOCC2)cc(OC)c1OC(=O)Cc1ccccc1	-	-	-5.07	-	-	-
O=C(Nc1ccc(OC(=O)N2CCCCC2)cc1)N1CCOCC1	-	-	-	-	-	-
Clc1ccc2c(c1)C(OC1CN3CCC1CC3)c1ccccc1CS2 (configuration not stated)	-5.9	-	-	-	-	-
CNc1ccc2oc(C[C@H]3O[C@@]4(CC[C@H]3C)O[C@H]([C@H](C)C(=O)c3ccc[nH]3)[C@H](C)C[C@H]4C)nc2c1C(=O)O	-	-	-	100	.	-37
CC1Oc2cc3c(-c4c(O)cc(O)c5c(O)c6c(cc45)OC(C)C(C)C6=O)c(O)cc(O)c3c(O)c2C(=O)C1C (configuration not stated)	-	-	-	-	-	-9.13
COc1ccc(NC(=O)c2cn(CCC#N)nc2-c2ccc(OC)c(OC)c2)cc1	-	-	-	-	-	-
CCCCNC(=O)NC(C(N)=O)P(=O)(OCC)OCC (configuration not stated)	-	-	-	-	-	-
CC1CCN(S(=O)(=O)c2ccc(NN=C(C#N)C#N)cc2)CC1	.	-	-	100	-	.
SMILES	Kir21 block	CHT PAM	CHT block	TMEM16A inh	GPR7 antag	ANO1 activ
CNCC(O)c1cc(OCc2ccccc2)c(OCc2ccccc2)cc1F (configuration not stated)	-6	-	-	-	.	-
O=c1[nH]c(=O)n(-c2cccc3ccccc23)c(O)c1/C=N/N1CCCCCC1	-	-	-	-	-	-
COC(=O)C1=C(c2c(C)noc2C)C[C@@H]2CC[C@H]1N2C(=O)NCC1CC1	.	.	.	.	.	-
Cc1cc(OCC(=O)NC(Cc2ccc(Cl)cc2)C(=O)O)c2c3c(c(=O)oc2c1)CCC3 (configuration not stated)	-	-	-	-	-	-
Cc1ccccc1-[n+]1c(-c2ccccc2)cc(-c2ccccc2)cc1-c1ccccc1	-15.8	7.54	-	100	.	-
O=P(Nc1cccnc1)(Oc1ccccc1Cl)Oc1ccccc1Cl	-4.77	-	-	-	-	-
CCCCCCCSc1cc(OC)c(CCN(C)C)cc1OC	-9.89	-	-	-	-	-
CC(C)C(=O)Nc1nnc(CCN(CCc2nnc(NC(=O)C(C)C)s2)[N+](=O)[O-])s1	-	-	-	-	-	-
CCN1CCN(c2cc(N3CCCC3)c([N+](=O)[O-])cc2F)CC1	-4.24	-	-	-	-	-
O=C(CCC(=O)N1CCC2(CC1)OCCO2)Nc1nnc(C2CCCCC2)s1	-	-	-	-	-	-
CC(NS(=O)(=O)OCC(Cl)(Cl)Cl)c1ccccc1 (configuration not stated)	-5.7	-	-	-	-	-
Cc1ccc(-c2cc(-c3ccccc3)cc(-c3ccccc3)[n+]2-c2ccc(C(=O)O)cc2)cc1	-	-	-	-	.	-
C/C(=C\c1ccc(N(C)C)cc1)[N+](=O)[O-]	-	-	-	-	-	-
COC(=O)C1=C(c2ccc(-c3ccccc3)c(F)c2)C[C@@H]2CC[C@H]1N2C(=O)N1CCCC1	.	.	.	.	.	-
CN(C)c1ccc(/C=C/[N+](=O)[O-])cc1	-6.27	-	-	-	19.3	-
C=C1C(=O)O[C@@H]2C[C@@H](C)[C@@H]3C=CC(=O)[C@@]3(C)[C@@H](OC(=O)CC(=O)O[C@H]3[C@@H]4C(=C)C(=O)O[C@@H]4C[C@@H](C)[C@@H]4C=CC(=O)[C@]43C)[C@H]12	-4.65	-	-	-	.	-
O=C(Cc1ccccc1)Oc1cccc(-n2cnnn2)c1	-	-	-	-	-	-
COc1cc2c(ccc3c4cc(OC)c(OC)cc4c[n+](C)c23)cc1O	.	.	.	.	.	-
C=C1C(=O)OC2CC(C)C3C=CC(=O)C3(C)C(O)C12 (configuration not stated)	.	.	.	.	.	-
COC(=O)C1C2c3ccccc3C(c3ccccc32)C1C(=O)OC (configuration not stated)	-	-	-	-	-	-8.8
C[C@H](NC(=O)N1C[C@H]2C[C@@H](C1)c1cccc(=O)n1C2)C(=O)Nc1cccc(F)c1	-	-	-	-	-	-
Cc1oc2ccc(OC(=O)N(C)C)cc2c1C(=O)OC(C)C	-	-	-	-	-	-
C[C@H](NC(=O)N1C[C@H]2C[C@@H](C1)c1cccc(=O)n1C2)C(=O)Nc1ccc(F)c(F)c1	-	-	-	-	-	-

Bioassay records from PubChem BioAssay.
